Assay results reported in PubChem BioAssay (EPA / NIEHS).
Active and inactive are the calls of the source. The calls were made as follows: active = hit-call score of the fitted dose curve at least 0.9, where 1 is the maximum; inactive = score below 0.9.

Assays:
[1] = read-out: Tumor necrosis factor receptor superfamily member 6 (Homo sapiens) (UniProt P25445); assay: LTEA_HepaRG_FAS: Life Technologies and Expression Analysis (LTEA) Assay for Fas cell surface death receptor (FAS) using HepaRG (AID 2283447); settings: mRNA level, 48 h; actives raise or lower the signal
Procedure, shortened: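 Differentiated HepaRG cells in serum-free induction medium were exposed 48 h to 8 half-log concentrations up to 100 uM in 0.5% DMSO, in duplicate. FAS mRNA was measured by qRT-PCR normalised to ACTB, GAPDH and POLR2A; bidirectional fit versus DMSO.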

[2] = read-out: Fatty acid synthase (Homo sapiens) (UniProt P49327); assay: LTEA_HepaRG_FASN: Life Technologies and Expression Analysis (LTEA) Assay for Fatty Acid Synthase (FASN) using HepaRG (AID 2283448); settings: mRNA level, 48 h; actives raise or lower the signal
Procedure, shortened: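 Differentiated human HepaRG cells were exposed for 48 h in serum-free induction medium to eight half-log concentrations up to 100 uM in 0.5% DMSO, in duplicate. FASN mRNA was quantified by TaqMan qRT-PCR, normalized to ACTB/GAPDH/POLR2A, and fitted bidirectionally against DMSO.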

[3] = read-out: Cyclin D2 (CCND2), CCND2 (gene 894); assay: LTEA_HepaRG_CCND2: Life Technologies and Expression Analysis (LTEA) Assay for Cyclin D2 (CCND2) using HepaRG (AID 2283449); settings: mRNA level, 48 h; actives raise or lower the signal;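 also: CCND2 transcript measured by TaqMan qRT-PCR and normalised to three housekeeping genes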
Procedure, shortened: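 Chemicals in 0.5% DMSO, eight half-log concentrations from 100 uM top, were applied in duplicate for 48 h to human HepaRG cells in serum-free induction medium. CCND2 mRNA by TaqMan qRT-PCR, normalised to ACTB/GAPDH/POLR2A; bidirectional fit versus DMSO.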

[4] = read-out: Cyclin Dependent Kinase Inhibitor 1A (CDKN1A), CDKN1A (gene 1026); assay: LTEA_HepaRG_CDKN1A: Life Technologies and Expression Analysis (LTEA) Assay for Cyclin Dependent Kinase Inhibitor 1A (CDKN1A) using HepaRG (AID 2283450); settings: mRNA level, 48 h; actives raise or lower the signal
Procedure, shortened: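 Read-out is CDKN1A mRNA by TaqMan qRT-PCR, normalized to three housekeeping genes and fitted in both directions against the DMSO baseline. Human HepaRG cells were treated 48 h with test chemicals up to 100 uM in half-log steps, 0.5% DMSO.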

[5] = read-out: Cyclin D1 (CCND1), CCND1 (gene 595); assay: LTEA_HepaRG_CCND1: Life Technologies and Expression Analysis (LTEA) Assay for Cyclin D1 (CCND1) using HepaRG (AID 2283451); settings: mRNA level, 48 h; actives raise or lower the signal;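 as to AC50: TaqMan qRT-PCR transcript level normalised to ACTB GAPDH and POLR2A housekeeping genes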
Procedure, shortened: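 HepaRG plated 48 h, medium switched to serum-free induction medium, chemicals added in duplicate (top 100 uM, half-log steps, 0.5% DMSO) for 48 h, cells lysed, RNA measured by TaqMan qRT-PCR.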

[6] = read-out: catalase (CAT), CAT (gene 847); assay: LTEA_HepaRG_CAT: Life Technologies and Expression Analysis (LTEA) Assay for catalase (CAT) using HepaRG (AID 2283452); settings: mRNA level, 48 h; actives raise or lower the signal;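 as to AC50: TaqMan qRT-PCR signal normalized to ACTB GAPDH and POLR2A housekeeping genes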
Procedure, shortened: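 HepaRG cells in serum-free induction medium, 0.5% DMSO vehicle, exposed 48 h in duplicate over 8 half-log concentrations from 100 uM. CAT mRNA measured by qRT-PCR, normalized to ACTB, GAPDH, POLR2A; bidirectional fit versus DMSO.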

[7] = read-out: flavin-containing dimethylaniline monooxygenases 3 (FMO3), FMO3 (gene 2328); assay: LTEA_HepaRG_FMO3: Life Technologies and Expression Analysis (LTEA) Assay for flavin-containing dimethylaniline monooxygenases 3 (FMO3) using HepaRG (AID 2283453); settings: mRNA level, 48 h; actives raise or lower the signal
Procedure, shortened: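 HepaRG, 48 h exposure, 8-pt half-log series from 100 uM, 0.5% DMSO vehicle, duplicates; FMO3 transcript by Fluidigm TaqMan qRT-PCR, housekeeping-normalized; gain/loss fit vs DMSO.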

[8] = read-out: Cytochrome P450 (CYP1A1), CYP1A1 (gene 1543); assay: LTEA_HepaRG_CYP1A1: Life Technologies and Expression Analysis (LTEA) Assay for Cytochrome P450 (CYP1A1) using HepaRG (AID 2283454); settings: mRNA level, 48 h; actives raise or lower the signal
Procedure, shortened: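 HepaRG, 48 h post-plating switched to serum-free induction medium; 8-pt conc-response (top 100 uM, half-log, 0.5% DMSO), duplicates, 48 h. Lysis in RLT, TaqMan qRT-PCR for CYP1A1; gain or loss vs DMSO.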

[9] = read-out: CFLAR gene, CFLAR (gene 8837); assay: LTEA_HepaRG_CFLAR: Life Technologies and Expression Analysis (LTEA) Assay for CFLAR gene using HepaRG (AID 2283455); settings: mRNA level, 48 h; actives raise or lower the signal
Procedure, shortened: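 Differentiated HepaRG cells in serum-free induction medium were exposed 48 h in duplicate to eight half-log concentrations up to 100 uM in 0.5% DMSO; mRNA measured by TaqMan qRT-PCR, normalized to ACTB, GAPDH, POLR2A; bidirectional fitting versus DMSO.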

[10] = read-out: Forkhead box O1 (FOXO1), FOXO1 (gene 2308); assay: LTEA_HepaRG_FOXO1: Life Technologies and Expression Analysis (LTEA) Assay for Forkhead box O1 (FOXO1) using HepaRG (AID 2283456); settings: mRNA level, 48 h; actives raise or lower the signal
Procedure, shortened: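 Differentiated HepaRG cells, in serum-free induction medium with 0.5% DMSO, exposed 48 h in duplicate to 8-point half-log series from 100 uM. FOXO1 mRNA measured by TaqMan qRT-PCR, normalized to ACTB, GAPDH, POLR2A; bidirectional fit versus DMSO.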

[11] = read-out: growth arrest and DNA damage 45 (GADD45A), GADD45A (gene 1647); assay: LTEA_HepaRG_GADD45A: Life Technologies and Expression Analysis (LTEA) Assay for growth arrest and DNA damage 45 (GADD45A) using HepaRG (AID 2283458); settings: mRNA level, 48 h; actives raise or lower the signal
Procedure, shortened: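 Differentiated HepaRG cells were exposed in duplicate for 48 h in serum-free induction medium to 8-point half-log concentrations up to 100 uM in 0.5% DMSO. GADD45A mRNA was measured by TaqMan qRT-PCR, normalized to ACTB, GAPDH and POLR2A, with bidirectional fitting versus DMSO.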

[12] = read-out: Forkhead box O3 (FOXO3), FOXO3 (gene 2309); assay: LTEA_HepaRG_FOXO3: Life Technologies and Expression Analysis (LTEA) Assay for Forkhead box O3 (FOXO3) using HepaRG (AID 2283459); settings: mRNA level, 48 h; actives raise or lower the signal
Procedure, shortened: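 Differentiated human HepaRG cells, 48 h post-plating, exposed in duplicate for 48 h in serum-free induction medium; 8-point half-log series from 100 uM in 0.5% DMSO. FOXO3 mRNA by TaqMan qRT-PCR, normalized to ACTB/GAPDH/POLR2A; bidirectional fit versus DMSO.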

[13] = read-out: ABC Transporter (ABCB1), ABCB1 (gene 5243); assay: LTEA_HepaRG_ABCB1: Life Technologies and Expression Analysis (LTEA) Assay for ABC Transporter (ABCB1) using HepaRG (AID 2283460); settings: mRNA level, 48 h; actives raise or lower the signal
Procedure, shortened: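 HepaRG cells exposed in duplicate for 48 h in serum-free induction medium to eight half-log concentrations up to 100 uM in 0.5% DMSO. ABCB1 mRNA quantified by qRT-PCR, normalised to ACTB, GAPDH and POLR2A; fitted bidirectionally versus DMSO.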

[14] = read-out: growth arrest and DNA damage 45 (GADD45B), GADD45B (gene 4616); assay: LTEA_HepaRG_GADD45B: Life Technologies and Expression Analysis (LTEA) Assay for growth arrest and DNA damage 45 (GADD45B) using HepaRG (AID 2283461); settings: mRNA level, 48 h; actives raise or lower the signal
Procedure, shortened: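 HepaRG, ~100,000 cells/well, 48 h plating; serum-free induction medium; cpd 100 uM top, half-log x8, 0.5% DMSO, duplicate, 48 h; lysis in RLT, RNA isolation, qRT-PCR; norm ACTB/GAPDH/POLR2A; bidirectional fit vs DMSO.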

[15] = read-out: ABC Transporter (ABCC3), ABCC3 (gene 8714); assay: LTEA_HepaRG_ABCC3: Life Technologies and Expression Analysis (LTEA) Assay for ABC Transporter (ABCC3) using HepaRG (AID 2283462); settings: mRNA level, 48 h; actives raise or lower the signal
Procedure, shortened: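 Human HepaRG, 48 h dosing, 8-pt half-log series from 100 uM, 0.5% DMSO vehicle, duplicates. ABCC3 mRNA by TaqMan qRT-PCR, housekeeping-normalized; bidirectional curve fit vs DMSO.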

[16] = read-out: ABC Transporter (ABCB11), ABCB11 (gene 8647); assay: LTEA_HepaRG_ABCB11: Life Technologies and Expression Analysis (LTEA) Assay for ABC Transporter (ABCB11) using HepaRG (AID 2283463); settings: mRNA level, 48 h; actives raise or lower the signal
Procedure, shortened: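 Differentiated human HepaRG cells in serum-free induction medium, dosed in duplicate for 48 h. Eight-point half-log series from 100 uM in 0.5% DMSO; ABCB11 mRNA by qRT-PCR, normalized to ACTB, GAPDH, POLR2A, fitted bidirectionally versus DMSO.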

[17] = read-out: ABC Transporter (ABCC2), ABCC2 (gene 1244); assay: LTEA_HepaRG_ABCC2: Life Technologies and Expression Analysis (LTEA) Assay for ABC Transporter (ABCC2) using HepaRG (AID 2283464); settings: mRNA level, 48 h; actives raise or lower the signal
Procedure, shortened: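 HepaRG, 48 h post-plating; serum-free induction medium; cpd 8-pt, 100 uM top, half-log, 0.5% DMSO, duplicate, 48 h. Readout: ABCC2 mRNA by qRT-PCR, norm. ACTB/GAPDH/POLR2A. Bidirectional fit vs DMSO baseline.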

[18] = CEETOX_H295R_ESTRADIOL: CeeTox H295R High-throughput Steroidogenesis Assay for Estradiol (AID 2283440); settings: actives raise or lower the signal;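 also: estradiol secreted into medium quantified by LC-MS/MS after dansyl derivatisation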
Procedure, shortened: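 Estradiol secreted into the medium was measured by tandem mass spectrometry after liquid-liquid extraction and dansylation. Human H295R cells had been forskolin-primed (10 uM, 48 h) before a 48 h chemical exposure with 0.1% DMSO.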

[19] = CEETOX_H295R_ESTRONE: CeeTox H295R High-throughput Steroidogenesis Assay for Estrone (AID 2283441); settings: actives raise or lower the signal;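 also: estrone secreted into medium measured by LC-MS/MS after dansyl derivatization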
Procedure, shortened: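 H295R cells; 48 h forskolin (10 uM) prestimulation; 48 h compound exposure, 0.1% DMSO final. Medium estrone: MTBE extraction, dansyl derivatization, HPLC-MS/MS. Bidirectional fit vs DMSO.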

[20] = CEETOX_H295R_TESTO: CeeTox H295R High-throughput Steroidogenesis Assay for Testosterone (TESTO) (AID 2283457); settings: actives raise or lower the signal
Procedure, shortened: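 H295R, passage ≤10, 48 h dosing; media extracted with MTBE → HPLC-MS/MS for testosterone; 7-pt standard curve sets LLOQ/ULOQ; bidirectional fit vs DMSO; MTT viability same wells.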

Measured: AC50

Sequence of Fatty acid synthase (Homo sapiens) (P49327 whole entry, looked up): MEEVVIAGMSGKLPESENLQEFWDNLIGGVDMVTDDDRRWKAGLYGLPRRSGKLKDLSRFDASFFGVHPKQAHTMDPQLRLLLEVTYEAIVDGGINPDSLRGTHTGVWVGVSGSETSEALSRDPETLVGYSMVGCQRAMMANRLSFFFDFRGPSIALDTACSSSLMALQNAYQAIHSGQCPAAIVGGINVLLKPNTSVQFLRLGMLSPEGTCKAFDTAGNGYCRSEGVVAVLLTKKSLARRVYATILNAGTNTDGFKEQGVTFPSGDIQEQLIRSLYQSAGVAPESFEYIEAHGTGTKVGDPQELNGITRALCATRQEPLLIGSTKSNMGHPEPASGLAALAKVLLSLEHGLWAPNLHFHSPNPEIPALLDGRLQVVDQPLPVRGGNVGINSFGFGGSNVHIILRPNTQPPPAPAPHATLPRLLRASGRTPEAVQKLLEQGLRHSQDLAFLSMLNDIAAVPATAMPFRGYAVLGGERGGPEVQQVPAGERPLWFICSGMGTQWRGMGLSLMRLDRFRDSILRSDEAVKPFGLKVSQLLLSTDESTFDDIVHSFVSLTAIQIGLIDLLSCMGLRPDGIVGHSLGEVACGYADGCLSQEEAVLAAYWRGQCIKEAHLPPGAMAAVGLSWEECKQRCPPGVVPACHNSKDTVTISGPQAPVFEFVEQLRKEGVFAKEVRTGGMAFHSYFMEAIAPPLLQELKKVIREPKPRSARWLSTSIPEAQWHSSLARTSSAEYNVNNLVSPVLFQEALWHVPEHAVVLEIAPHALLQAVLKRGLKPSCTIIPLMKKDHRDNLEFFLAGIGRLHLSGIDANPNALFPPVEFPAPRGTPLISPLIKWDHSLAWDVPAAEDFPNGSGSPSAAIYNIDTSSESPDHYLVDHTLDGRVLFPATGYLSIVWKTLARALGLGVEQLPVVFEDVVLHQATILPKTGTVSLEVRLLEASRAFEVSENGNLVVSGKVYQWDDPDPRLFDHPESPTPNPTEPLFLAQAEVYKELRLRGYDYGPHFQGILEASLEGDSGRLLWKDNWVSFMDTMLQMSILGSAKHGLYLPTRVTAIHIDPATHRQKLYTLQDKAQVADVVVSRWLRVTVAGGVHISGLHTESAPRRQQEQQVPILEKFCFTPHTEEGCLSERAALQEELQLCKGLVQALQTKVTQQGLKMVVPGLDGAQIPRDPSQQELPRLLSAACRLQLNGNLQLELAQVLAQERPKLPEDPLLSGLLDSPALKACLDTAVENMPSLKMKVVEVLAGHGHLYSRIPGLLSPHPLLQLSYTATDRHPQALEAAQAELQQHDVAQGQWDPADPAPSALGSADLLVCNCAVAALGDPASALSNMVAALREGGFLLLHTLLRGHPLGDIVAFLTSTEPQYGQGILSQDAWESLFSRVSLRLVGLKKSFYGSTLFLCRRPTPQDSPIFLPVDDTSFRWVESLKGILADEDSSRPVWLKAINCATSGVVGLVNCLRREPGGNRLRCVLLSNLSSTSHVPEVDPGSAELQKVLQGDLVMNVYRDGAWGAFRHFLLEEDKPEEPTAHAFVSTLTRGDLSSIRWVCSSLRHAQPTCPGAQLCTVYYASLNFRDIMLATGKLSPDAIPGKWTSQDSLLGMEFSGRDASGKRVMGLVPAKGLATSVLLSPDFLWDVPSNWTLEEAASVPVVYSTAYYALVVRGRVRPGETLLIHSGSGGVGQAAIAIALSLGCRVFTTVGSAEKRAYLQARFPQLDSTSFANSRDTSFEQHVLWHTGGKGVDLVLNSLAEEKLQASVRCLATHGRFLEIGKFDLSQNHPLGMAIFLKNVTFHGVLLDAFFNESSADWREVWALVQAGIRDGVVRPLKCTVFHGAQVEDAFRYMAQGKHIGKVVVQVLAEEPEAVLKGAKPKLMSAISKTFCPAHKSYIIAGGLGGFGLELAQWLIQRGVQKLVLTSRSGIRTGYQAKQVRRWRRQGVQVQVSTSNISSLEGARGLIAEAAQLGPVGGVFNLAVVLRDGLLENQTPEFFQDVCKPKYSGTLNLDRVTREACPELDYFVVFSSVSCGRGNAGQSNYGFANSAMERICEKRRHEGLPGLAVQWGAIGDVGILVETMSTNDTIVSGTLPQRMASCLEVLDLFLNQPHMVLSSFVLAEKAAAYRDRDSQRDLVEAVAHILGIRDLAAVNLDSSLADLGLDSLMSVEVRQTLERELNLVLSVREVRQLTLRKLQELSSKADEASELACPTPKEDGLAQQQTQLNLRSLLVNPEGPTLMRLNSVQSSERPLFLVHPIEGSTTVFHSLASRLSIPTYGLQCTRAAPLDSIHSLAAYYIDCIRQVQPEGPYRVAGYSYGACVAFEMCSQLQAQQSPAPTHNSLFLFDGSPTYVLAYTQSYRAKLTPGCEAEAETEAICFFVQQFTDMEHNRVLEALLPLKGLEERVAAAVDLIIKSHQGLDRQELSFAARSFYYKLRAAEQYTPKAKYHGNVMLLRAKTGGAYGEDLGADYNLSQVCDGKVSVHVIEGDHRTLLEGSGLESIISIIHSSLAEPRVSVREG

c1ccc(C(O[C@@H]2CCCN(CCc3ccc4c(c3)OCO4)C2)c2ccccc2)cc1
inactive: [3] | [9] | [10]
active: [1] 50 µM | [2] 79.9 µM | [4] 77.7 µM | [5] 50 µM | [6] 69.7 µM | [7] 70 µM | [8] 13.2 µM | [11] 89.2 µM | [12] 10.2 µM | [13] 83.9 µM | [14] 81.1 µM | [15] 30.1 µM | [16] 76.8 µM | [17] 79.7 µM

Cn1cc[nH]c1=S
active: [8] 37.4 µM
inactive: [1] | [2] | [3] | [4] | [5] | [6] | [7] | [9] | [10] | [11] | [12] | [13] | [14] | [15] | [16] | [17]

OCc1c[nH]c2ccccc12
inactive: [18] | [19] | [20]

OC[C@H]1O[C@@](CO)(O[C@H]2O[C@H](CO)[C@@H](O)[C@H](O)[C@H]2O)[C@@H](O)[C@@H]1O
active: [8] 67.1 µM
inactive: [1] | [2] | [3] | [4] | [5] | [6] | [7] | [9] | [10] | [11] | [12] | [13] | [14] | [15] | [16] | [17]

CC(C)CC(C)O (stereo unspecified)
active: [8] 50 µM
inactive: [1] | [2] | [3] | [4] | [5] | [6] | [7] | [9] | [10] | [11] | [12] | [13] | [14] | [15] | [16] | [17]
